# BAZ2B block = qHTS Assay for Inhibitors of BAZ2B. Bromodomain adjacent to zinc finger domain protein 2B (Homo sapiens), Q9UIF8. AlphaScreen BAZ2B-H3K14Ac peptide displacement. Potency, µM (series often up to 114 µM), hits mostly inhibitors. 360,000 tested, 4.4% active. AID 504333, 2011; also: nearly all actives have a fitted effect of over 60% in size
#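 BAZ2B (50 nM) with biotin-H3(5-23)K14Ac peptide (50 nM) in PBS pH 7.4, 0.01% Tween-20, preformed 30 min, then compound 30 min at room temperature; top concentration 110uM. AlphaScreen streptavidin donor/nickel chelate acceptor beads (10 ug/mL final), 20 min dark, signal read.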
# JMJD2A Tudor = qHTS Assay for Inhibitors of JMJD2A-Tudor Domain; Lysine-specific demethylase 4A (Homo sapiens), O75164; AlphaScreen JMJD2A-Tudor / H3K4me3 peptide binding; Potency, µM (doses to about 114 µM), usual class: inhibitors; 390,000 tested, 4.4% active; AID 504339, 2011; also: nearly all actives have a fitted effect of over 50% in size
# Sfp inh = qHTS Assay for Inhibitors of Bacillus subtilis Sfp phosphopantetheinyl transferase (PPTase). 4'-phosphopantetheinyl transferase ffp (Bacillus subtilis), Q9F4F7. Biochemical Sfp PPTase activity, qHTS. Potency, µM, actives largely listed as inhibitors. 310,000 tested, 3.5% active;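 also: the enzyme is Sfp with the accession as filed and its product quenches rhodamine fluorescence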
#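 Reaction rates are the 30-min fluorescence difference (ex 525, em 598 nm) in wells containing 15 nM Sfp, 5 uM rhodamine-CoA and 12.5 uM BHQ-2-YbbR at pH 7.6 with 10 mM MgCl2.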
# G9a block = qHTS Assay for Inhibitors of Histone Lysine Methyltransferase G9a. G9a H3K9 monomethylation, AlphaScreen, 2 h. Potency, µM (highest dose often 102 µM), most hits filed as inhibitors. 350,000 tested, 8.8% active. AID 504332, 2011; also: nearly all actives have a fitted effect of over 75% in size
# Target sequence (Q96KQ7 913-1193 limits assumed): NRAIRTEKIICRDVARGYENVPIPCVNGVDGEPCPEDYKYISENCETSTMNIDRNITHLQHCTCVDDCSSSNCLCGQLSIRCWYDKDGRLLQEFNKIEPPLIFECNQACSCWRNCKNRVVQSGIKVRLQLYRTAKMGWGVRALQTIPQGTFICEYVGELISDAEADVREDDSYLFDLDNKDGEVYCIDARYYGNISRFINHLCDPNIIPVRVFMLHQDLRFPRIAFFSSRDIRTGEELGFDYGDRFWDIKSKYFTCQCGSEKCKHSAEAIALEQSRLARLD
#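 Using a bead-based AlphaScreen, monomethylated H3K9 product from 2 h room-temperature reactions (G9a 20 nM, peptide 500 nM, SAM 20 uM) was detected with 0.5 ug/mL rabbit anti-H3K9me1 antibody.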
# HP1b binding inh = HTS for Inhibitors of HP1-beta Chromodomain Interactions with Methylated Histone Tails. AlphaScreen HP1-beta / biotin-H3K9me3 peptide binding. Potency, µM (titrated, usually from 114 µM), most hits filed as inhibitors. 390,000 tested, 0.56% active. AID 540317, 2011; also: nearly all actives have a fitted effect of over 70% in size
# Target sequence (P83916 whole entry, looked up): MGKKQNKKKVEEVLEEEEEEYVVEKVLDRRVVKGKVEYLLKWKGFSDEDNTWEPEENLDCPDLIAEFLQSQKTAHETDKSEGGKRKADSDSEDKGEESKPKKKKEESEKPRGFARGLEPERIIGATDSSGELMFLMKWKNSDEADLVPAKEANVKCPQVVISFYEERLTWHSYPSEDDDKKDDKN
#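 Compound inhibition of the preformed complex between 50 nM HP1-beta and 50 nM biotinylated H3K9me3 peptide was read by AlphaScreen. Buffer was PBS pH 7.4 with 0.01% Tween-20. Incubations ran 30 min at room temperature, with 10 ug/mL donor/acceptor beads.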
# A number is an active result; . = inactive; ? = inconclusive; / = not tested or not shown; [ ] = another dose, or the depositor's remark. Most compounds without a hit are left out; they make up all but 12% or so of the library. Calls follow the shape of the dose curve; as a rule, active = well fitted curve in the direction sought with a large enough effect; inconclusive = small, poorly fitted or top-dose-only effect, or another doubt; inactive = no such curve, though single readings can be large; an effect the other way counts as inactive or inconclusive.
SMILES,BAZ2B block,JMJD2A Tudor,Sfp inh,G9a block,HP1b binding inh
Cc1ccc(-c2ccc(CCC(=O)O)n2-c2cccc(C)c2C)cc1,44.7µM,35.5µM,/,14.1µM,.
CCc1ccccc1NC(=O)Nc1ccc2c(c1)N(CC)C(=O)c1ccccc1S2,.,.,/,.,.
CSc1nc(-c2ccco2)nn1S(=O)(=O)c1ccccc1,?,/,?,20µM,/
O=C(NCC1CCCO1)c1ccc(NS(=O)(=O)c2cccs2)cc1 (stereo not drawn),.,?,?,35.5µM,.
Cc1cccc(C(=O)OCC(=O)N(C)c2ccccc2)c1C,.,.,.,.,.
CC(/C=C/c1ccc(C)o1)=C\C(=O)O,.,.,10µM,8.9µM,.
O=C(O)C(Oc1ccc2cc(-c3ccc(Cl)cc3)c(=O)oc2c1)c1ccccc1 (stereo not drawn),.,.,?,/,.
C[C@H](CO)N1C[C@H](C)[C@@H](CN(C)C(=O)Nc2ccccc2)Oc2ccc(NS(=O)(=O)c3cn(C)cn3)cc2C1=O,/,.,/,/,.
CC(=O)C1=C(C)NC(SCc2cccc([N+](=O)[O-])c2)=C(C#N)C1c1ccco1 (stereo not drawn),40µM,?,.,/,.
O=C(c1ccc([N+](=O)[O-])s1)N1CCN(c2cccc(Cl)c2)CC1,25µM,45µM,.,22µM,?
CCCCCCCCCCCC[n+]1ccc2ccccc2c1,/,/,.,?,/
O=S(=O)(c1ccccc1)N1CCC(n2cnc3ccccc32)CC1,.,.,.,.,.
COc1ccc(Cl)cc1NC(=O)COC(=O)Cc1cccs1,.,.,/,.[0.501 µM],.
COc1ccc(Nc2nc(N)nc(CN3CCc4ccccc4C3)n2)cc1,50µM,?,.,?,.
O=C(Nc1ccc(S(=O)(=O)N2CCCCC2)cc1)c1ccc(=O)[nH]c1,.,.,/,14µM,.
CCOC(=O)C1CCN(Cc2ccc(F)c(Br)c2)CC1,50µM,3.2µM,.,?,.
Cc1ccccc1OCc1nnc(SCCN2CCCC2)n1-c1ccccc1,79µM,.,.,.,.
CN(Cc1ccccc1)C(=O)C1CCN(S(=O)(=O)c2ccc3nc4c(c(C(=O)O)c3c2)CCCC4)CC1,50µM,.,.,?,.
CC(=O)c1cccc(NC2c3ccccc3C(=O)N2Cc2ccc3c(c2)OCO3)c1 (stereo not drawn),.,.,.,?,.
CCOc1ccc(CNC(=O)C2CCCN(S(=O)(=O)c3ccc4c(c3)CCCC(=O)N4)C2)cc1 (stereo not drawn),.,.,/,.,.
CCCOc1ccc(Nc2cc(C)nc(C)n2)cc1,?,.,/,.,.
O=C(NC1CCCCC1)NS(=O)(=O)c1ccc2c(c1)CCC2,/,.,/,/,.
CCc1nnc(N/N=C/c2cccs2)n1N,.,.,?,50µM,.
CCc1cc2c(=O)n(CCCOC)c(SCC(=O)Nc3oc(C)c4c(C)n[nH]c(=O)c34)nc2s1,.,.,/,56µM,.
CCC(=O)NCCn1c(C)cc2ccccc21,.,.,.,45µM,.
SMILES,BAZ2B block,JMJD2A Tudor,Sfp inh,G9a block,HP1b binding inh
CCN(C(=O)c1sc2nc3n(c(=O)c2c1C)CCCCC3)c1ccccc1F,.,.,/,8.9µM,.
CCCCCSc1nnc2c(n1)OC(c1ccc(C)s1)N(C(C)=O)c1ccccc1-2 (stereo not drawn),.,?,/,?,.
OC(COC(c1ccc(Cl)cc1)c1ccc(Cl)cc1)CN1CCN(c2ccccn2)CC1 (stereo not drawn),50.1µM,?,.,?,.
COc1cccc(CN2CCc3[nH]c(=S)[nH]c(=O)c3C2)c1,.,.,.,44.7µM,.
COc1ccc(C2=Nn3c(nnc3-c3ccccn3)SC2)cc1,25.1µM,39.8µM,.,.,.
Nc1c(C(=O)Nc2ccc(C(=O)O)cc2)sc2nc3c(cc12)CCCC3,.,.,/,?,.
CCc1ccc(N=C2NC(=O)/C(=C/c3cc(OC)c(OC)c(OC)c3)S2)cc1,.,.,.,.,.
COCCNC(=O)/C(C#N)=C\c1ccc(CNC(=O)C(=O)Nc2ccc(C)c(C)c2)o1,.,.,.,.,.
Cc1csc(NC(=O)C2COc3ccccc3O2)n1 (stereo not drawn),.,.,.,?,.
O=C(c1ccc(Cn2cc(Cl)cn2)o1)N1CCN(Cc2ccc3c(c2)OCO3)CC1,?,.,.,44.7µM,.
CSc1ncnc2[nH]ccc12,/,.,/,/,.
